Pf growth 48h – Primary qHTS for delayed death inhibitors of the malarial parasite plastid, 48 hour incubation. AID 504832, 2011. actives 5.9% (n = 310,000). Potency, µM (highest dose often 28.7 µM), for inactives: at the highest dose activity change, negative = inhibition, actives largely listed as inhibitors. P. falciparum luciferase growth in erythrocytes, 48 h; further: potency means the concentration at half of the fitted maximal effect; on the % scale 0 is the no-effect control and ±100 the full control effect
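Read-out is firefly luciferase luminescence from an integrated reporter in P. falciparum, so falling signal marks reduced parasite growth. Infected erythrocytes were at 2% hematocrit and 0.1% parasitemia (final) in Albumax-supplemented RPMI 1640.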
Pf growth 96h – Primary qHTS for delayed death inhibitors of the malarial parasite plastid, 96 hour incubation; Potency, µM (doses to about 28.7 µM), for the others: at the highest dose activity change, negative = inhibition, hits mostly inhibitors; P. falciparum luciferase reporter growth, 96 h; AID 504834, 2011; actives 6.9% (n = 320,000); further: potency means the concentration at half of the fitted maximal effect; on the % scale 0 is the no-effect control and ±100 the full control effect
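Delayed-death screen, second-generation endpoint: infected erythrocytes, 2% hematocrit, 0.05% parasitemia final; 96 hours at 37 C, 5% CO2; luciferase detection reagent; luminescence decrease equals reduced growth.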
HCMV antiviral – qHTS Assay for inhibitors of the human cytomegalovirus (HCMV) | actives 4.5% (n = 410,000) | HFF cells, HCMV-luciferase reporter, 72 h; active compounds read low | activity change, negative = inhibition, % at 57.5 µM; in the data active means activity change below about -60%; inconclusive means no clear call, values can overlap the other calls; inactive means above about -39%; further: on the % scale 0 is the no-effect control and ±100 the full control effect
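Luciferase read-out from HCMV-luciferase-infected HFFs (MOI 1 PFU/cell) 72 h post infection at 37C; compounds added after 16 h cell attachment; activity normalized between buffer-only basal and Salinomycin (10uM) inhibitor controls.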
CHX counter – Cycloheximide Counterscreen for Small Molecule Inhibitors of Shiga Toxin; cell reporter, cycloheximide protein synthesis inhibition counterscreen; max response, %; actives 12% (n = 300,000); AID 2314, 2010; in the data active means max response mostly above about 13%, no sharp cut-off; inactive means mostly below about 14%; further: read at 38.3 µM for the half of the compounds with a filed dose; 0% is about no effect
Shiga toxin inh – A qHTS for Small Molecule Inhibitors of Shiga Toxin | Vero cells, Shiga toxin protein synthesis inhibition reporter | inhibition, % at 38.7 µM | actives 9.2% (n = 290,000) | AID 2315, 2010; in the data active means inhibition mostly above about 28%, no sharp cut-off; inactive means mostly below about 43%; further: 0% is about no effect
The depositor's hits bear a star; ? = inconclusive; . = not tested or not shown; ! = not confirmed by another sample. In the library only some 20% were active in any assay of this set; here they are far more common. Unless noted, the call rests on the fitted dose curve; in most records, active means well fitted inhibition curve with a large enough effect; inconclusive means small, poorly fitted or top-dose-only effect, or another doubt; inactive means no such curve, though single readings can be large or run the other way.

SMILES	Pf growth 48h	Pf growth 96h	HCMV antiviral	CHX counter	Shiga toxin inh
Cc1ccc(NC(=O)CCNS(=O)(=O)c2ccc3c(c2)CCC(=O)N3)cc1F	49.9%	9.28µM*	55.1	-1.1	6.8
Cc1cccc(Cn2c(SCc3ccc(C(=O)NCc4cccs4)cc3)nc3ccncc32)c1	.	.	-13.9	.	.
CN(Cc1ccccc1)C(=O)C1CCCN1S(=O)(=O)c1ccc(Cl)cc1 (centres undefined)	-25.2%	-29.9%	-14.5	.	.
O=C(COC(=O)Cc1ccccc1F)Nc1ccc2c(c1)OCO2	?	9.0%	1.1	5.9	-4.6
Cn1c(=S)c2[nH]c(SCCN3CCCC3)nc2n(C)c1=O	11.7µM*	?	-9.0	-7.1	-22.5
Oc1[nH]c2ccccc2c1N=NC(=S)N1CCOCC1	0.586µM*	0.586µM*	.	16.3*	58.4
COc1cccc(C(=O)NCc2cn3ccccc3n2)c1	.	.	-24.7	.	.
Oc1[nH]c2ccc(Br)cc2c1N=NC(=S)N1CCOCC1	0.828µM*	0.415µM*	-100.2*	0.9	-8.1
O=C(Nc1ccon1)c1cnc2sccn2c1=O	61.0%	34.2%	57.2	18.6	13.9
O=C(c1ccc(Cl)c(S(=O)(=O)N2CCCCCC2)c1)N1CCCCC1	?	6.3%	9.0	16.6*	38.9*
O=C(c1ccc2c(=O)n(Cc3ccc4c(c3)OCO4)c(=O)[nH]c2c1)N1CCN(c2ccccc2)CC1	-9.4%	11.7µM*	-13.9	-2.8	-3.8
COc1cccc(/C=N/NC(=S)Nc2cccc(C(=O)O)c2)c1	442.4%	?	40.9	36.5*	95.4*
COC(=O)c1ccc(/C=C/c2ccc3cccc(OC(C)=O)c3n2)cc1	34.5%	63.5%	61.0	56.8*	117.0*
C/C(=N\NC(=O)c1cc(-c2cccnc2)nc2ccccc12)c1ccccc1O	6.57µM*	?	-101.9*	11.4*	16.5
CCN(CC)C(=O)c1ccc2c(=O)n(Cc3ccc4c(c3)OCO4)c(=S)[nH]c2c1	?	11.8%	-24.9	-3.2	-4.5
CCc1nn2c(N3CCOCC3)cc(C)nc2c1-c1ccc(F)cc1	-14.1%	-2.6%	-25.0	0.5	-10.7
COCCCNC(=O)C1CCN(Cc2cc3ccccc3n2Cc2cccc(Cl)c2)CC1	.	.	-5.1	.	.
CCc1noc(C)c1C(=O)N1CCN(c2cccc(C)c2C)CC1	?	4.4%	-32.9	.	.
CCOC(=O)c1cnn(-c2ccccc2)c1-n1cccc1C(=O)C(=O)Nc1ccc(F)cc1	-11.8%	24.0%	-19.3	1.1	19.1
COc1ccc(C(CNC(=O)c2cc(S(=O)(=O)N3CCN(c4ccccc4)CC3)ccc2Cl)N(C)C)cc1 (centres undefined)	.	.	-39.1	.	.
C=CCN1CCN(C(=O)c2c(-c3ccccc3)noc2C)CC1	-7.2%	-25.4%	71.0	-2.5	-7.7
CCCn1c(=N)n(CC(=O)c2cccs2)c2ccccc21	-4.6%	27.1%	-30.5	-5.2	-5.8
CCOc1ccccc1NC(=O)Cn1cnc2sc(C)c(S(=O)(=O)N3CCC(C)CC3)c2c1=O	.	.	5.9	.	.
C=CCOc1cccc(/C=N/NC(=O)C(OC)c2ccccc2)c1 (centres undefined)	-16.3%	13.1µM*	-12.7	-1.5	.
CCc1nc2c(OCC(=O)c3ccc(Cl)cc3Cl)cccn2c1N(C)C(=O)c1cccs1	.	.	-6.3	.	.
SMILES	Pf growth 48h	Pf growth 96h	HCMV antiviral	CHX counter	Shiga toxin inh
CCOc1ccc(NC(=O)CCNS(=O)(=O)c2ccc3c(c2)CCC(=O)N3)cc1	1.9%	-6.4%	-3.9	-4.8	-18.2
CCN(c1ccccc1)S(=O)(=O)c1ccc(OC)c(NC(=O)CNCCc2ccccc2)c1	11.7µM*	?	-33.0	24.6*	36.2
COc1ccc(C2C(C#N)=C(SC)NC3=C2C(=O)CC(C)(C)C3)cc1 (centres undefined)	?	21.5%	?	-2.3	-7.3
Cc1nc2ccc(C(=O)Nc3cccc([N+](=O)[O-])c3)cc2s1	?	0.7%	-25.1	29.7*	101.1*
Cc1nn(-c2ccc(Cl)cc2)c(=O)c2ccccc12	74.2%	122.6%	117.1	48.4*	98.0*
COc1ccc(NC(=O)c2ccco2)cc1NC(=O)c1ccccc1F	12.8%	6.7%	-14.5	-6.3	5.0
O=C(Nc1cccc(NC(=O)c2ccco2)c1)c1ccc2c(c1)OCCO2	31.8%	-2.4%	?	21.6	43.0
CC[N+](CC)(CC)CCC(O)(c1ccccc1)C1CCCCC1 (centres undefined)	6.57µM*	10.4µM*	-23.9	.	.
Cc1ccc(C(c2cc(Cl)c3cccnc3c2O)N2CCN(C)CC2)cc1 (centres undefined)	4.15µM*	?	.	21.2	37.1
CC(=O)Nc1cccc(OCC(=O)Nc2sccc2C(N)=O)c1	96.9%	163.4%	102.1	48.8*	69.5*
CC(C)c1ccc(OCC(=O)NC2CC(C)(C)NC(C)(C)C2)c(Br)c1	?	-2.7%	-40.0	10.7	-19.1
Nc1[nH]c(C(=O)c2ccccc2)c(-c2ccccc2C(F)(F)F)c1C(=O)NCc1cccc2ccccc12	.	.	10.9	.	.
Cc1ccn2c(NC3CCCC3)c(-c3ccncc3)nc2c1	36.8%	?	0.0	4.4	4.0
COC(=O)CCn1nnc(-c2cccs2)n1	8.3%	23.6%	-11.0	2.8	-1.0
CCC(=O)c1ccc(OCC(=O)Nc2nc(-c3cccnc3)cs2)cc1	?	?	1.5	.	.
COC(=O)c1ccc(OC(=O)c2ccc(OC)cc2)c(OC)c1	4.8%	19.5%	39.4	14.6	44.6
C=CCN1C(=O)C(C)(C)N(C(C)=O)c2ccccc21	-4.9%	?	16.6	-2.3	-9.7
COc1ccccc1C(=O)N/N=C/c1c[nH]c2ccccc12	-1.2%	?	128.7	31.5*	41.8*
CCOC(=O)Cn1c(=O)n(C2CCCCC2)c2nc(-c3ccccc3Cl)nc(C(N)=O)c21	.	.	-19.7	.	.
Oc1ccc(O)c(C=NNC(=S)NC2CC3CC2C2C=CCC32)c1 (centres undefined)	.	.	-39.7	.	.
Nc1nc(N2CCN(C(=O)c3ccco3)CC2)nc2ccccc12	?	-6.4%	78.5	28.0*	67.1*
Cc1ccc(/C=N/N2C(=O)C3C(C2=O)C2C=CC3C23CC3)o1 (centres undefined)	22.4%	-3.1%	2.1	17.6*	13.6
CCOc1ccc(-c2nn[nH]n2)cc1	29.6%	1.3%	22.1	7.3	-8.2
COc1cccc(NC(=O)N2CCC(N3CCCCC3)CC2)c1	-11.1%	0.0%	54.3	-1.9	-4.8
COC(=O)C1=C(c2cccc(OCc3ccccc3)c2)C[C@@H]2CC[C@H]1N2C(=O)NC1CCN(Cc2ccccc2)CC1	13.1µM*	?	7.3	.	.

Screening data deposited in PubChem BioAssay by National Center for Advancing Translational Sciences (NCATS).
